Test results from PubChem BioAssay (NCI).
This is part of a sample that, as a whole, favours compounds with a hit. Of some 83,000 tested, about 20% had one in any assay.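 Compound tested at a single concentration for 48 hours in 96-well plates; a percent growth value below 10 was scored as active.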 The source made the active and inactive calls.

Key:
Test in all cases: NCI-60 one-dose screen, 48 h (100 = growth as untreated, 0 = no growth, -100 = all killed)
Settings in all cases: 10 µM
NCI-H23 lung = system: NCI-H23 lung
NCI-H226 lung = system: NCI-H226 lung
NCI-H322M lung = system: NCI-H322M lung
HOP-62 NSCLC = system: HOP-62 NSCLC
NCI-H460 lung = system: NCI-H460 lung
HOP-92 NSCLC = system: HOP-92 NSCLC
NCI-H522 lung = system: NCI-H522 lung
786-0 renal = system: 786-0 renal
COLO 205 colon = system: COLO 205 colon
A549/ATCC NSCLC = system: A549/ATCC NSCLC

Measured: growth

Cc1ccc(N)cc1[N+](=O)[O-]
inactive: NCI-H23 lung 97.1% | NCI-H226 lung 114% | NCI-H322M lung 129% | HOP-62 NSCLC 99.5% | NCI-H460 lung 109% | HOP-92 NSCLC 90% | NCI-H522 lung 94.5% | 786-0 renal 108% | COLO 205 colon 110%

O=[N+]([O-])c1ccc(CO)cc1
inactive: NCI-H23 lung 104% | NCI-H226 lung 98.4% | NCI-H322M lung 98.9% | HOP-62 NSCLC 90.8% | NCI-H460 lung 98.7% | HOP-92 NSCLC 110% | NCI-H522 lung 104% | 786-0 renal 94.4% | COLO 205 colon 109%

O=C(Cc1ccc(OCc2ccccc2)cc1)NCc1ccc2c(c1)OCO2
inactive: NCI-H23 lung 78.3% | NCI-H226 lung 99.6% | NCI-H322M lung 80.8% | HOP-62 NSCLC 77.9% | NCI-H460 lung 28.7% | HOP-92 NSCLC 86.8% | A549/ATCC NSCLC 58.2% | 786-0 renal 88.7% | COLO 205 colon 85.5%

CC(=O)c1cc2c(cc1F)C(C)(C)CCC2(C)C
inactive: NCI-H23 lung 90.6% | NCI-H226 lung 96.9% | NCI-H322M lung 96.8% | HOP-62 NSCLC 112% | NCI-H460 lung 107% | HOP-92 NSCLC 88% | A549/ATCC NSCLC 89% | 786-0 renal 103% | COLO 205 colon 102%

O=C(O)c1ccccc1NCc1ccco1
inactive: NCI-H23 lung 90.9% | NCI-H226 lung 92.6% | NCI-H322M lung 102% | HOP-62 NSCLC 95.7% | NCI-H460 lung 102% | HOP-92 NSCLC 108% | A549/ATCC NSCLC 102% | 786-0 renal 97.2% | COLO 205 colon 126%

COc1cc2c(cc1OC)[C@H](C(=O)O)[C@@H](c1ccc(OC(C)C)c(OC)c1)N(C)C2=O
inactive: NCI-H23 lung 96.8% | NCI-H226 lung 89.9% | NCI-H322M lung 83.5% | HOP-62 NSCLC 92.4% | NCI-H460 lung 105% | HOP-92 NSCLC 83.3% | A549/ATCC NSCLC 106% | 786-0 renal 100% | COLO 205 colon 118%

COc1ccc(C(O)c2ccccc2)cc1 (configuration not stated)
inactive: NCI-H23 lung 97.6% | NCI-H226 lung 94% | NCI-H322M lung 93.7% | HOP-62 NSCLC 90.6% | NCI-H460 lung 98.7% | HOP-92 NSCLC 93.4% | NCI-H522 lung 94.8% | 786-0 renal 100% | COLO 205 colon 106%

O=[N+]([O-])c1ccccc1S(=O)c1ccccc1[N+](=O)[O-]
inactive: NCI-H23 lung 95.9% | NCI-H226 lung 111% | NCI-H322M lung 95.5% | HOP-62 NSCLC 108% | NCI-H460 lung 105% | HOP-92 NSCLC 76.2% | A549/ATCC NSCLC 101% | 786-0 renal 111% | COLO 205 colon 106%

COc1cccc(COC(=O)Nc2ccccc2)c1OC
inactive: NCI-H23 lung 110% | NCI-H226 lung 96.6% | NCI-H322M lung 101% | HOP-62 NSCLC 100% | NCI-H460 lung 103% | HOP-92 NSCLC 109% | A549/ATCC NSCLC 94.5% | 786-0 renal 98.9% | COLO 205 colon 114%

COC(=O)c1[nH]c(=O)c(C#N)c(C(=O)OC)c1C(=O)c1ccccc1
inactive: NCI-H23 lung 95.4% | NCI-H226 lung 97.7% | NCI-H322M lung 101% | HOP-62 NSCLC 94.2% | NCI-H460 lung 102% | HOP-92 NSCLC 101% | NCI-H522 lung 99.7% | 786-0 renal 100% | COLO 205 colon 123%

CCS(=O)(=O)c1cc(=O)[nH]c(=O)[nH]1
inactive: NCI-H23 lung 99.9% | NCI-H226 lung 107% | NCI-H322M lung 87.4% | HOP-62 NSCLC 106% | NCI-H460 lung 106% | HOP-92 NSCLC 162% | A549/ATCC NSCLC 102% | 786-0 renal 100% | COLO 205 colon 113%

CC1(C)Nc2cccc3c(N=Nc4ccc(N=Nc5ccccc5)c5ccccc45)ccc(c23)N1
inactive: NCI-H23 lung 85.1% | NCI-H226 lung 94% | NCI-H322M lung 91.4% | HOP-62 NSCLC 93.1% | NCI-H460 lung 92.1% | HOP-92 NSCLC 82.6% | A549/ATCC NSCLC 99.3% | 786-0 renal 122% | COLO 205 colon 89.2%

CCCCCC(C)(CC(=O)O)CC(=O)O
inactive: NCI-H23 lung 115% | NCI-H226 lung 97% | NCI-H322M lung 113% | HOP-62 NSCLC 101% | NCI-H460 lung 108% | HOP-92 NSCLC 119% | A549/ATCC NSCLC 101% | 786-0 renal 107% | COLO 205 colon 116%

O=C(O)c1ccc(S(=O)(=O)O)cc1
inactive: NCI-H23 lung 101% | NCI-H226 lung 99.6% | NCI-H322M lung 98.8% | HOP-62 NSCLC 99.3% | NCI-H460 lung 109% | HOP-92 NSCLC 76.3% | A549/ATCC NSCLC 91.5% | 786-0 renal 89.7% | COLO 205 colon 129%

COc1cccc(Sc2ccc([N+](=O)[O-])c3no[n+]([O-])c23)c1
inactive: NCI-H23 lung 68.8% | NCI-H226 lung 85.3% | NCI-H322M lung 88.7% | HOP-62 NSCLC 103% | NCI-H460 lung 95.7%
active: HOP-92 NSCLC 3.91% | NCI-H522 lung -19.9% | COLO 205 colon -42.2%

NC(=O)c1ccc(N=C(N)N=C(N)N)cc1
inactive: NCI-H23 lung 102% | NCI-H226 lung 84.1% | NCI-H322M lung 90.6% | HOP-62 NSCLC 87.2% | NCI-H460 lung 104% | HOP-92 NSCLC 83.2% | NCI-H522 lung 103% | 786-0 renal 96.4% | COLO 205 colon 115%

CN(C)c1ccc(CNC(C(=O)c2ccccc2)c2ccccc2)cc1 (configuration not stated)
inactive: NCI-H23 lung 98.5% | NCI-H226 lung 101% | NCI-H322M lung 92.8% | HOP-62 NSCLC 75.5% | NCI-H460 lung 110% | HOP-92 NSCLC 78.9% | NCI-H522 lung 85.4% | 786-0 renal 109% | COLO 205 colon 113%
